Screening data: PubChem, National Center for Advancing Translational Sciences (NCATS)
Most compounds without a hit are left out; they make up all but 1.3% or so of the library.
BRCA1 expr act: BRCA1 expression activation | AID 624202 | MCF7-BRCA1-FFLuc reporter, luminescence, 48 h; response scale: scaled: vehicle 0%, 10 µM genistein 100% | Potency, µM (titrated, usually from 46.1 µM), for the others: at the top dose activation, actives largely listed as activators | actives 1.1% (n = 380,000); note: nearly all actives have a fitted effect of over 80% in size
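Luminescence from a BRCA1-driven firefly luciferase in MCF7 cells was read after 48 h compound exposure at 37 C. Data normalized against DMSO and a 10microM genistein activation control, then curve-fitted across the titration.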
EPAC1 ag: EPAC1 (human) agonism | O95398 | EPAC1 agonist qHTS, biochemical assay; response scale: 100% = response to 6.5 mM cAMP | Potency, µM (highest dose often 154 µM), for inactives: at the highest dose activation, usual class: activators | actives 0.073% (n = 360,000); note: nearly all actives have a fitted effect of over 60% in size
Target sequence (O95398 whole entry, looked up): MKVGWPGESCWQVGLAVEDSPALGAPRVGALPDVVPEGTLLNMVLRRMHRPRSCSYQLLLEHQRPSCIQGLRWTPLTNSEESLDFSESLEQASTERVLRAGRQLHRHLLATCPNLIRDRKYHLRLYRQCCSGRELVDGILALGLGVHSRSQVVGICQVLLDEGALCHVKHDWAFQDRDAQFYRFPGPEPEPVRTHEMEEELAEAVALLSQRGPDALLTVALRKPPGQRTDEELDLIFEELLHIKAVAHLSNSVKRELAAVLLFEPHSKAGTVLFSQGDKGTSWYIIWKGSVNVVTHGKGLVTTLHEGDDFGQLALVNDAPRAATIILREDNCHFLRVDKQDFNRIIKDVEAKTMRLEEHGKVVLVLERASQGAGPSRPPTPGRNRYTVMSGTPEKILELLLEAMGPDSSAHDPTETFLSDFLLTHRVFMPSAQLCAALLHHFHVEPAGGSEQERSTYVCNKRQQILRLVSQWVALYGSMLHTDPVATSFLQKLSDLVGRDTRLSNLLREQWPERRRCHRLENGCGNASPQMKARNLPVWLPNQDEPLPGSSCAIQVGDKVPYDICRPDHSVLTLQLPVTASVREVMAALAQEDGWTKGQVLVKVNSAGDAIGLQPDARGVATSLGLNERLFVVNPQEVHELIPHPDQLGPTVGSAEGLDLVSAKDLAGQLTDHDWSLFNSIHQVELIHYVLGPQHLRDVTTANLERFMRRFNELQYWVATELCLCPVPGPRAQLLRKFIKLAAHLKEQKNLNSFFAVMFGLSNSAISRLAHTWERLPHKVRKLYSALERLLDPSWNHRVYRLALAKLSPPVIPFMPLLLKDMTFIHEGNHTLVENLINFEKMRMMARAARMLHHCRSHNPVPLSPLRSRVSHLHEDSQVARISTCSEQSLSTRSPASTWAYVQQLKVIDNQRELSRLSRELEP
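Multi-concentration qHTS readout: loss of Rap1B-bound BODIPY-GDP fluorescence driven by 100 nM EPAC1 with excess GDP (50 uM), monitored kinetically at room temperature; agonist response expressed relative to 6.5 mM cAMP.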
EPAC1 antagonist: antagonists of human EPAC1; Potency, µM (titrated, usually from 115 µM), for the others: at the highest dose activity change, negative = inhibition, actives largely listed as inhibitors; actives 0.14% (n = 360,000); EPAC1 GEF assay, Rap1b-BODIPY-GDP exchange fluorescence; O95398; AID 720709;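 note: plate controls were vehicle for no effect and positive control for full effect; nearly all actives have a fitted effect of over 50% in size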
EPAC2 ag: agonists of human EPAC2 (RAPGEF4). Q8WZA2. actives 0.079% (n = 360,000). EPAC2 activation, biochemical qHTS; response scale: 100% = 6.5 mM cAMP response. AID 720711. Potency, µM (highest dose often 154 µM), for inactives: at the top dose activation, usual class: activators; note: nearly all actives have a fitted effect of over 50% in size
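Guanine nucleotide exchange by EPAC2 is measured as reduced fluorescence of BODIPY-GDP once it is released from 250 nM Rap1B. Plates are read kinetically for 30 min at room temperature; results are scaled to 6.5 mM cAMP.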
EPAC2 antag: antagonists of human EPAC2. Q8WZA2. AID 720708. actives 0.18% (n = 360,000). Potency, µM (highest dose often 114 µM), inactives show at the top dose activity, negative = inhibition, most hits filed as inhibitors. EPAC2 GEF exchange of Rap1B-BODIPY-GDP, fluorescence; note: % is set by controls: 0 for no effect and ±100 for the full control effect; nearly all actives have a fitted effect of over 45% in size
RGS4 inhibitor: inhibitors of human regulator of G protein signaling 4; P49798; Transcreener GDP fluorescence polarization, RGS4-accelerated GTP hydrolysis; Potency, µM (titrated, usually from 114 µM), inactives show top-dose activity change, negative = inhibition, actives largely listed as inhibitors; actives 0.039% (n = 390,000); note: % is set by controls: 0 for no effect and ±100 for the full control effect; nearly all actives have a fitted effect of over 75% in size
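MLSMR compounds (23 nl, pin-transferred) preincubated 10 min at room temperature with a 500nM (2x) first reagent, then RGS4 at 900nM (2x) plus Transcreener GDP mix added; fluorescence polarization (620/688 nm) read before and after 90 min at 30 °C.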
Active calls of the source: *; ? = inconclusive; . = not tested or not shown; [ ] = another dose, or the depositor's remark. Calls come from the whole dose curve; as a rule, active = well fitted curve in the direction sought with a large enough effect; inconclusive = small, poorly fitted or top-dose-only effect, or another doubt; inactive = no such curve, though single readings can be large; an effect the other way counts as inactive or inconclusive. Potency is the fitted concentration of half-maximal effect.

SMILES | BRCA1 expr act | EPAC1 ag | EPAC1 antagonist | EPAC2 ag | EPAC2 antag | RGS4 inhibitor
Cc1ccccc1C(=O)N/N=C/c1cccc2ccccc12 | 12.6µM* | -5.0% | 13.7% | 1.2% | 12.0% | 3.1%
CCC(=O)N[C@@H]1CCc2cccc(OC)c2C1 | . | . | . | . | . | 468.3%[56.9 µM]
CN(c1ccccc1)S(=O)(=O)c1ccc(C(=O)OCC(=O)NCc2ccco2)cc1 | -11.0% | 6.8% | -18.7% | -4.1% | -5.1% | ?
CCOc1ccc(N/C(C)=C/C(=O)c2ccc3c(c2)OCCO3)cc1 | 4.47µM* | 12.7% | -19.4% | 14.3% | -2.1% | 7.7%
CC(C)COc1ccc(C(=O)Nc2ccc(SC(F)F)cc2)cc1 | 8.91µM* | -4.8% | -4.6% | -5.1% | 7.2% | -3.9%
O=C(c1cc(C2CC2)nn1-c1ccccc1)N1CCN(c2ccccc2O)CC1 | -47.7% | 6.0% | -21.8% | 3.5% | -5.8% | 12.7%
CCc1ccc(N=c2c([N+](=O)[O-])nn(-c3ccc4c(c3)OCCO4)n2O)cc1 | 3.98µM* | 10.4% | -8.9% | 10.2% | 2.2% | 18.4%
CC(=O)c1ccc2oc3ccccc3c(=O)c2c1 | 7.94µM* | -1.1% | -19.8% | 4.7% | -3.1% | -7.7%
COc1ccc(C(=O)c2oc3ccc(OC)cc3c2N)cc1 | 5.01µM* | -11.2% | ? | -9.2% | -21.2% | -17.2%
COc1ccc(Cc2nc3ccc(C(=O)NCCCSC)cc3o2)cc1OC | 12.6µM* | -5.2% | 8.1% | 1.6% | 3.7% | 30.0%
O=C1CC(=O)Nc2cc(S(=O)(=O)Nc3cccc(C(F)(F)F)c3)ccc2N1 | -1.8% | -1.3% | 17.8% | -3.9% | -3.2% | 2.6%
O=C(NCCN1CCN(c2ccccc2F)CC1)c1ccc2nc3ccccc3c(=O)n2c1 | 4.5% | -6.9% | -3.7% | -0.1% | -4.7% | 0.4%
CC(=O)Nc1cccc(/C(C)=N/Nc2ccc(S(=O)(=O)Nc3ccccc3C(=O)O)cc2[N+](=O)[O-])c1 | 15.8% | -14.5% | 50.1µM* | -5.2% | ? | -28.8%
COC(=O)Cn1c(O)c(N=NC(=O)CNC(=O)c2ccc3c(c2)OCCO3)c2ccccc21 | 8.2% | -7.8% | 2.7% | 5.5% | 14.5% | -12.7%[56.9 µM]
O=C(O)c1cc(S(=O)(=O)Nc2cc(Cl)ccc2Oc2ccccc2)ccc1O | 0.0% | -0.3% | ? | -3.9% | 39.8µM* | 7.8%
CC(C)Sc1ncnc2c1oc1ccccc12 | -13.3% | 2.9% | 11.5% | 11.5% | 3.2% | -9.9%
CCOC(=O)N1CCC(N2CCN(S(=O)(=O)c3ccc(NC(C)=O)cc3)CC2)CC1 | -8.1% | -1.2% | -2.8% | 6.5% | 11.5% | -9.6%
CCOC(=O)C1(Cc2ccccc2)CCCN(C(=O)C=C(C)C)C1 (configuration not stated) | ? | -1.2% | 0.7% | -6.3% | -2.0% | -13.3%
O=C(NC1CCCCC1)c1cc(-c2cccc(Cl)c2)on1 | 4.47µM* | -6.5% | -6.7% | 4.1% | -2.1% | 5.3%
CC(/C=C1\SC(=S)N(NS(=O)(=O)c2ccc(C)cc2)C1=O)=C\c1ccccc1 | 1.0% | 3.5% | 39.8µM* | -0.7% | 35.5µM* | -47.6%
CC(C)C[C@@H](CNCC(=O)[C@H](CC(C)C)NC(=O)c1[nH]cnc1C(=O)N[C@@H](C)CN)NC(=O)c1nc[nH]c1C(=O)N[C@@H](C)C(=O)O | -12.3% | -16.0% | -7.4% | 0.7% | 0.3% | 3.1%
Cc1nn(CCc2nn[nH]n2)c2nc(-c3ccc(C4CCCCC4)cc3)cc(C(F)(F)F)c12 | -82.3% | -14.6% | 79.4µM* | -23.3% | ? | -6.9%
Cc1ccc(CN2CC(C(=O)Nc3nc(C)cs3)CC2=O)cc1 (configuration not stated) | 4.5% | -13.6% | 1.6% | -0.4% | -5.8% | .
COc1ccc(Oc2nccc(-c3ccccc3)c2C#N)cc1 | 5.01µM* | 3.8% | -15.1% | -4.5% | -1.6% | -15.1%
